Results as given in the antibiotic and cytotoxicity screens of Wong et al. (2023).
The whole screen tested about 39,000 compounds, of which about 1,500 (3.8%) were called active. The sample as a whole holds a higher share of actives than the screen did.

Tested on: HSkMC (human skeletal muscle cells)
Assay: cytotoxicity call (relative viability < 0.9)
Details: 10 µM

Which cytotoxicity call does the source give for `COc1ccc(S(=O)(=O)N(C)C[C@@H]2Oc3cc(C#CC4CC4)ccc3S(=O)(=O)N([C@@H](C)CO)C[C@@H]2C)cc1` here?
The cytotoxicity call was “inactive”.

With `COC(=O)CCCCCCC(=O)Nc1ccc([C@H]2O[C@@H](CSc3nc(-c4ccccc4)c(-c4ccccc4)o3)C[C@H](c3ccc([N+](=O)[O-])cc3)O2)cc1` as the molecule, how does the cytotoxicity call read?
The cytotoxicity call was “inactive”.

How did the cytotoxicity call turn out when `C[C@@H]1CN([C@@H](C)CO)C(=O)Cc2cc(NC(=O)Nc3ccc(C(F)(F)F)cc3)ccc2O[C@H]1CN(C)Cc1ccc(-c2ccccc2)cc1` was run?
Its cytotoxicity call is “active”.

How did the cytotoxicity call turn out when `COc1ccc(S(=O)(=O)Nc2ccc3c(c2)CC(=O)N([C@@H](C)CO)C[C@@H](C)[C@H](CN(C)Cc2ccc(Oc4ccccc4)cc2)O3)cc1` was run?
The cytotoxicity call was “inactive”.

`COc1ccc(CN(C)C[C@H]2OCCCC[C@@H](C)Oc3ccc(NC(=O)Nc4cccc5ccccc45)cc3C(=O)N([C@H](C)CO)C[C@H]2C)cc1` was tested. Which cytotoxicity call did it give?
Its cytotoxicity call is “inactive”.

`N[C@H]1CCN(c2ccc(C(F)(F)F)cn2)C1` was tested. Which cytotoxicity call did it give?
The cytotoxicity call was “inactive”.

How did the cytotoxicity call turn out when `COc1ccc(S(=O)(=O)N(C)C[C@H]2Oc3c(NC(=O)c4cc(C)nn4C)cccc3C(=O)N([C@H](C)CO)C[C@@H]2C)cc1` was run?
Its cytotoxicity call is “inactive”.

`CC(C)NC(=O)N(C)C[C@H]1Oc2c(NS(=O)(=O)c3ccc(Cl)cc3)cccc2C(=O)N([C@H](C)CO)C[C@@H]1C` was tested. Which cytotoxicity call did it give?
Its cytotoxicity call is “inactive”.

Which cytotoxicity call does the source give for `C[C@H]1CN([C@@H](C)CO)C(=O)Cc2cc(NS(C)(=O)=O)ccc2O[C@@H]1CN(C)Cc1ccc(C(F)(F)F)cc1` here?
Its cytotoxicity call is “inactive”.

`COc1ccc(S(=O)(=O)Nc2ccc3c(c2)C(=O)N([C@H](C)CO)C[C@H](C)[C@@H](CN(C)Cc2ccc(-c4ccccc4)cc2)O3)cc1` was tested. Which cytotoxicity call did it give?
The cytotoxicity call was “inactive”.

How did the cytotoxicity call turn out when `C[C@H](CO)N1C[C@H](C)[C@H](CN(C)Cc2ccc(Oc3ccccc3)cc2)Oc2ccc(NS(=O)(=O)c3ccccc3)cc2CC1=O` was run?
The cytotoxicity call was “inactive”.

`C[C@@H]1CCCCO[C@H](CN(C)C(=O)c2ccncc2)[C@@H](C)CN([C@@H](C)CO)C(=O)c2cc(NC(=O)NC3CCCCC3)ccc2O1` was tested. Which cytotoxicity call did it give?
Its cytotoxicity call is “inactive”.

For `CNC(=O)c1c(F)cccc1Nc1nc(Nc2cc3c(cc2OC)CCN3C(=O)CN(C)C)nc2[nH]ccc12`, which cytotoxicity call is on record?
The cytotoxicity call was “active”.

How did the cytotoxicity call turn out when `COc1ccc(CN(C)C[C@H]2Oc3ccc(NC(=O)CCN4CCOCC4)cc3CC(=O)N([C@@H](C)CO)C[C@@H]2C)cc1` was run?
The cytotoxicity call was “inactive”.

With `Cc1ccc(S(=O)(=O)Nc2ccc3c(c2)C(=O)N([C@H](C)CO)C[C@H](C)[C@@H](CN(C)C(=O)CCC(F)(F)F)OCCCC[C@@H](C)O3)cc1` as the molecule, how does the cytotoxicity call read?
Its cytotoxicity call is “inactive”.

For `C[C@@H]1CN([C@H](C)CO)C(=O)c2cccc(NC(=O)Nc3ccc(C(F)(F)F)cc3)c2O[C@@H]1CN(C)Cc1ccccc1`, which cytotoxicity call is on record?
Its cytotoxicity call is “inactive”.

How did the cytotoxicity call turn out when `COc1ccc(S(=O)(=O)Nc2ccc3c(c2)C(=O)N([C@@H](C)CO)C[C@@H](C)[C@@H](CN(C)Cc2ccc(C(=O)O)cc2)OCCCC[C@H](C)O3)cc1` was run?
Its cytotoxicity call is “inactive”.

How did the cytotoxicity call turn out when `C[C@@H]1CN([C@@H](C)CO)C(=O)Cc2cc(NC(=O)Cc3cn(C)c4ccccc34)ccc2O[C@H]1CN(C)C(=O)Nc1cccc2ccccc12` was run?
Its cytotoxicity call is “inactive”.

Which cytotoxicity call does the source give for `Cc1ccccc1S(=O)(=O)N1C[C@H](O)COC[C@@H]2O[C@H](CC(=O)NCc3ccccc3Cl)CC[C@H]21` here?
Its cytotoxicity call is “inactive”.

With `COc1cccc(Nc2ncnn3ccc(CN4CC[C@@H](N)[C@H](O)C4)c23)c1` as the molecule, how does the cytotoxicity call read?
Its cytotoxicity call is “inactive”.

`C[C@@H]1CN([C@@H](C)CO)C(=O)c2cc(NC(=O)Nc3ccc4c(c3)OCO4)ccc2O[C@@H](C)CCCCO[C@@H]1CN(C)Cc1ccc(C(=O)O)cc1` was tested. Which cytotoxicity call did it give?
The cytotoxicity call was “inactive”.

`COc1cc(C(=O)O)ccc1NC(=O)[C@@H]1N[C@@H](CC(C)(C)C)[C@](C#N)(c2ccc(Cl)cc2F)[C@H]1c1cccc(Cl)c1F` was tested. Which cytotoxicity call did it give?
Its cytotoxicity call is “active”.

`CC(C)(O)c1ccccc1CCC(SCC1(CC(=O)[O-])CC1)c1cccc(C=Cc2ccc3ccc(Cl)cc3n2)c1.[Na+]` (stereo not given) was tested. Which cytotoxicity call did it give?
The cytotoxicity call was “inactive”.

How did the cytotoxicity call turn out when `CCCC#Cc1cnc2c(c1)C(=O)N([C@@H](C)CO)C[C@H](C)[C@H](CN(C)C(=O)c1ccc3c(c1)OCO3)O2` was run?
The cytotoxicity call was “inactive”.

With `O=C(Nc1cc(Cl)cc(Cl)c1O)c1c(O)c(Cl)cc(Cl)c1Cl` as the molecule, how does the cytotoxicity call read?
The cytotoxicity call was “inactive”.

Which cytotoxicity call does the source give for `CCC(=O)N(C)C[C@H]1Oc2ncc(C#C[C@@H](C)O)cc2C(=O)N([C@H](C)CO)C[C@@H]1C` here?
The cytotoxicity call was “inactive”.

`C=CCC[C@@H](Cc1ccc(F)cc1)C(=O)O[C@H](CNC(=O)[C@H](CC=C)CC(=O)N(CCO)Cc1ccccc1)c1ccccc1` was tested. Which cytotoxicity call did it give?
The cytotoxicity call was “inactive”.

`CN(C)C(=O)c1ccc(-c2cccc(-c3nc(C(=O)NC4CCCC4)cc4c3[C@H](CCO)N([S@@](=O)C(C)(C)C)C4)c2)cc1` was tested. Which cytotoxicity call did it give?
The cytotoxicity call was “inactive”.

Which cytotoxicity call does the source give for `COc1ccc(NC(=O)Nc2cccc3c2O[C@@H](CN(C)S(C)(=O)=O)[C@@H](C)CN([C@H](C)CO)C3=O)cc1` here?
The cytotoxicity call was “inactive”.

How did the cytotoxicity call turn out when `CC(C)NC(=O)N(C)C[C@@H]1Oc2c(NS(=O)(=O)c3cn(C)cn3)cccc2C(=O)N([C@@H](C)CO)C[C@@H]1C` was run?
Its cytotoxicity call is “inactive”.

With `C[C@@H]1CN([C@H](C)CO)C(=O)Cc2cc(NS(C)(=O)=O)ccc2O[C@H]1CN(C)C(=O)Nc1ccc2c(c1)OCO2` as the molecule, how does the cytotoxicity call read?
The cytotoxicity call was “inactive”.

With `C[C@@H]1CN([C@H](C)CO)C(=O)Cc2cc(NC(=O)C3CCCCC3)ccc2O[C@@H]1CN(C)Cc1ccc(Oc2ccccc2)cc1` as the molecule, how does the cytotoxicity call read?
The cytotoxicity call was “active”.

`C=c1cc(C)ccc1=C1NN=C(NC(=O)CC)O1` was tested. Which cytotoxicity call did it give?
Its cytotoxicity call is “inactive”.

`C[C@@H]1CCCCO[C@@H](CN(C)S(C)(=O)=O)[C@@H](C)CN([C@@H](C)CO)C(=O)c2cc(NC(=O)CCCN(C)C)ccc2O1` was tested. Which cytotoxicity call did it give?
The cytotoxicity call was “inactive”.

`C[C@H](O)C#Cc1ccc2c(c1)O[C@H](CN(C)C(=O)CN(C)C)[C@H](C)CN([C@@H](C)CO)S2(=O)=O` was tested. Which cytotoxicity call did it give?
The cytotoxicity call was “inactive”.

For `CO[C@@H](CN(C)S(=O)(=O)c1cccc(Cl)c1)[C@@H](C)CN([C@@H](C)CO)S(=O)(=O)c1ccc(Cl)cc1`, which cytotoxicity call is on record?
The cytotoxicity call was “inactive”.

How did the cytotoxicity call turn out when `COC(=O)C1(C)CCCC2(C)c3ccc(C(C)C)cc3C(=O)CC12` (stereo not given) was run?
Its cytotoxicity call is “inactive”.

`C[C@@H]1CCCCO[C@@H](CN(C)S(=O)(=O)c2ccc(F)cc2)[C@@H](C)CN([C@@H](C)CO)C(=O)c2cc(NC(=O)Nc3ccc(F)cc3)ccc2O1` was tested. Which cytotoxicity call did it give?
The cytotoxicity call was “inactive”.

How did the cytotoxicity call turn out when `Brc1ccc2nc(N3CCCN(Cc4ccccc4)CC3)nc(NC3CCN(Cc4ccccc4)CC3)c2c1` was run?
Its cytotoxicity call is “active”.

How did the cytotoxicity call turn out when `C[C@@H]1CCCCO[C@H](CN(C)Cc2ccc(Cl)c(Cl)c2)[C@@H](C)CN([C@H](C)CO)C(=O)c2cc(NS(=O)(=O)c3ccc(Cl)cc3)ccc2O1` was run?
Its cytotoxicity call is “inactive”.

With `[N-]=[N+]=N[C@]1(CO)O[C@@H](n2ccc(N)nc2=O)[C@H](O)[C@@H]1O` as the molecule, how does the cytotoxicity call read?
Its cytotoxicity call is “inactive”.

For `C[C@@H]1CN([C@H](C)CO)C(=O)Cc2cc(NC(=O)Nc3ccc(C(F)(F)F)cc3)ccc2O[C@H]1CN(C)CC1CCCCC1`, which cytotoxicity call is on record?
Its cytotoxicity call is “active”.

Which cytotoxicity call does the source give for `C[C@@H]1CCCCO[C@@H](CN(C)C(=O)Nc2ccc(C(F)(F)F)cc2)[C@H](C)CN([C@H](C)CO)C(=O)c2cc(NS(=O)(=O)c3ccc(F)cc3)ccc2O1` here?
Its cytotoxicity call is “inactive”.

How did the cytotoxicity call turn out when `C[C@@H]1CN([C@H](C)CO)C(=O)c2cc(NC(=O)C3CCCCC3)ccc2O[C@H]1CN(C)Cc1ccc(Cl)c(Cl)c1` was run?
Its cytotoxicity call is “inactive”.

For `C[C@@H]1CN([C@H](C)CO)C(=O)c2cc(NC(=O)Nc3cccc4ccccc34)ccc2O[C@H]1CN(C)Cc1ccc(Oc2ccccc2)cc1`, which cytotoxicity call is on record?
The cytotoxicity call was “inactive”.
